About 180 (7.5%) of roughly 2,400 compounds were called active. The entries come from a sample that favours actives as a whole. Unmarked numbers belong to inactive results.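 The calls were made as follows: active = readout below zero, meaning a drop past 3 SD under the dofetilide-free negative control mean; inactive = the rest.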

Potassium voltage-gated channel subfamily KQT member 2 (Rattus norvegicus), sequence (O88943 whole entry, looked up): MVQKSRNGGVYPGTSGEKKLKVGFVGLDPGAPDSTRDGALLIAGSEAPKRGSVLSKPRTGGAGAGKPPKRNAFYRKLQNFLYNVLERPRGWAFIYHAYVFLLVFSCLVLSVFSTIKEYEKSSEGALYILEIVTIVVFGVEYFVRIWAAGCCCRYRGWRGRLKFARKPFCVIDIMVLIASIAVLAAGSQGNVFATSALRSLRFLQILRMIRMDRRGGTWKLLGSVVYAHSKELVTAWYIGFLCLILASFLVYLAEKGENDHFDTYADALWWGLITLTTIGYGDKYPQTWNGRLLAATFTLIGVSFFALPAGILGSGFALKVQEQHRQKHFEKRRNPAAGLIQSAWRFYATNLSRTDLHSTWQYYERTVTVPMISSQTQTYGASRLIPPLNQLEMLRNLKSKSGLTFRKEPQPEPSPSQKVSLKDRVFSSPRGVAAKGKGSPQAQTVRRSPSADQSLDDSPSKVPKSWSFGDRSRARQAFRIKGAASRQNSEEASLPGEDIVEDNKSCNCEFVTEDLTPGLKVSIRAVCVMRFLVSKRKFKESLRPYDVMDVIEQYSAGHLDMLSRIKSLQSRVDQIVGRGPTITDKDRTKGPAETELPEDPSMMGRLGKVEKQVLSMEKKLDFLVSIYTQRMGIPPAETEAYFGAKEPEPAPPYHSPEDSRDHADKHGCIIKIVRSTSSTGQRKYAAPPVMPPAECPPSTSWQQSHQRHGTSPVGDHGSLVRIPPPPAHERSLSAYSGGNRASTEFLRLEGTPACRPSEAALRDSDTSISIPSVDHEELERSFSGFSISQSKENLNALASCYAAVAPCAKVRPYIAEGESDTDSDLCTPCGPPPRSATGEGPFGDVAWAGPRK

The assay addresses Potassium voltage-gated channel subfamily KQT member 2 (Rattus norvegicus) (UniProt O88943). As to the kind of experiment: rat KCNQ2 channel inhibition by compounds alone, confirmation, counter-screen for hERG block protector project, cell-based, CHO, FluxOR thallium flux (AID 1946). Particulars: CHO-KCNQ2 cells, FluxOR thallium flux fluorescence; at 10 µM; active compounds read low; zero marks the 3-SD hit cutoff.
Turning to `Cc1ccc(OCC(=O)NC(=S)Nc2ccc(Br)cn2)cc1`, the activity change vs negative control was 33.8%.

On to `COc1ccc(C(=O)CC(=O)C(=O)Nc2ccccc2Cl)cc1`, for which the activity change vs negative control is 73.9%.

For the compound `O=C(COc1ccc([N+](=O)[O-])cc1)Nc1cccnc1`, the activity change vs negative control is -4.2% (active). To `S=c1nn[nH]n1C12CC3CC(CC(C3)C1)C2` belongs 36.2%.

`Oc1ccc(Cl)cc1C1=NNC(c2cccs2)C1` (stereo not given): the activity change vs negative control is 36.9%.

Consider `COc1ccc(-n2nc(C)cc2Nc2ccccc2C(=O)O)cc1`, for which the activity change vs negative control is 43.7%.

`CN1C(=O)/C(=N/OC(=O)c2ccccc2)c2ccccc21`: the activity change vs negative control was 8%. On to `Oc1c(Cl)cc(Cl)cc1C=Nc1ccc(Br)cc1`, for which the activity change vs negative control was 60.6%. As to `COCCN(C(=O)CSc1nnc(C)n1Cc1ccccc1)c1c(N)n(CC(C)C)c(=O)[nH]c1=O`, the activity change vs negative control was 1.8%.

For the compound `S=C(N/N=C/c1ccccc1Cl)Nc1cccc(Cl)c1Cl`, the activity change vs negative control was 30.4%. Regarding `COC(=O)c1ccc(C(=O)NC(=S)Nc2nc3c(s2)CCCC3)cc1`, the activity change vs negative control was 37.8%. To `COC(=O)CSc1nnc(COc2ccc3ccccc3c2)o1` belongs 11.8%; to `Cc1c(-c2ccn[nH]2)cc(NC(=O)c2ccc(Cl)cc2)c(=O)n1N`, -0.8% (active); to `COc1ccccc1C(=O)NNC(=O)C(=O)NC(C)(C)C`, 31.3%. As to `CCN(CC)CCCN1C(=O)c2oc3ccccc3c(=O)c2C1c1cccs1` (stereo not given), the activity change vs negative control is 44.2%.

On to `C/C(O)=C/c1nc2ccccc2[nH]c1=O`, for which the activity change vs negative control is -2% (active). For `N#Cc1ccc(-c2nc3ccc(Br)cc3c(=O)n2O)cc1`, the activity change vs negative control was 40.3%.

Consider `Cc1ccc(S(=O)(=O)N2CCOCC2)cc1NC(=O)CSc1nc2ccccc2c(=O)n1Cc1ccccc1`, for which the activity change vs negative control is 13.7%.

For `CCc1nnc(NC(=O)CSc2nc(-c3ccccc3)cc(-c3ccc(OC)cc3)c2C#N)s1`, the activity change vs negative control is 5.3%. As for `Nc1nonc1-n1nnc(C(=O)N/N=C/c2cccc(Cl)c2Cl)c1CN1CCCC1`, the figure is 5.3%. With `CCC1CCCCN1C(=S)NC(=O)c1cccc([N+](=O)[O-])c1` (stereo not given), the activity change vs negative control is 55.4%.

Regarding `Cn1c(=S)[nH]c2sc3c(c2c1=O)CCC(C(C)(C)C)C3` (stereo not given), the activity change vs negative control is 99.8%. To `O=C(Nc1nc2c(Br)cc(Br)cc2c(=O)s1)C1CCC1` belongs 40.8%. As for `COc1cccc(OC)c1OCCOCCN1CCN(C)CC1`, the activity change vs negative control was 6.8%. As for `S=c1[nH]nc(-c2cccs2)n1/N=C/c1c(Cl)cccc1Cl`, the activity change vs negative control is 42.5%. Consider `CCSc1nc(=S)cc(C)[nH]1`, for which the activity change vs negative control is 78.1%.

For `CCN(CC)c1ccc(NC(=S)NC(=O)c2ccco2)cc1`, the activity change vs negative control is 67.2%.

As to `COc1cccc(C(=O)NNC(=O)C(=O)Nc2cccc3ccccc23)c1`, the activity change vs negative control was 91%.

Regarding `O=C(NC(=S)NC1CCCc2ccccc21)c1ccco1` (stereo not given), the activity change vs negative control was 28.4%. `Cc1cccc(OCC(=O)NC(=S)N2CCCc3ccccc32)c1`: the activity change vs negative control was -0.9% (active). Turning to `Cc1ccc(/C=N/N2C(=O)c3ccccc3NC2c2ccc(C)cc2)cc1` (stereo not given), the activity change vs negative control was -1.1% (active).

Turning to `O=C(Nc1ccc(-c2csc(Nc3cccc(C(F)(F)F)c3)n2)cc1)c1ccccc1`, the activity change vs negative control was -0.8% (active).

Regarding `CS(=O)(=O)N(Cc1ccccc1)c1ccc(C(=O)Nc2ccc(C(N)=O)cc2)cc1`, the activity change vs negative control was 4.2%. As for `COc1ccccc1-n1cnc2sc(C)c(C)c2c1=O`, the activity change vs negative control is 11.8%. As for `Cc1ccc(C(C)NC(=O)c2ccc3c(c2)OCO3)cc1C` (stereo not given), the figure is 58.4%; as for `CN(C)CCCN=C(NO)c1ccc(Cl)cc1Cl`, 6.6%; as for `COc1ccc(NC(=O)N2CCN(c3ccc([N+](=O)[O-])cc3)CC2)cc1OC`, 8.2%.

In the case of `Cc1ccc(C(C)NC(=O)C2CCCC2)cc1C` (stereo not given), the activity change vs negative control was 66.7%. In the case of `COc1ccc(C(=O)NCC(=O)OCn2nnc3ccccc3c2=O)cc1OC`, the activity change vs negative control was 5.4%. As for `CCOC(=O)c1sc(NC(=S)NC(=O)c2cccc(OC)c2)nc1C`, the figure is 28.4%; as for `COc1ccc(C(=O)N2CCN(Cc3ccc4c(c3)OCO4)CC2)cc1[N+](=O)[O-]`, 4.4%. Take `Cc1cc(C)cc(-n2ncc3c2CCCC3NC(=O)c2csnn2)c1` (stereo not given): the activity change vs negative control is -0.8% (active). For `S=c1[nH]c(-c2ccc(Cl)cc2)cs1`, the activity change vs negative control is 140%. As to `Cc1ccc(-c2onc3ccc(Cl)cc23)cc1`, the activity change vs negative control is -2% (active). For `CCOc1ccc(C(=O)N(CN2CCCC2=O)c2ccc(C)cc2)cc1`, the activity change vs negative control was 44.8%.

`Cc1ccc(NC(=O)CN2C(=O)S/C(=C\c3ccc(-c4cccc(C(=O)O)c4C)o3)C2=O)cc1`: the activity change vs negative control was -4% (active).

For `O=C(NC(=S)Nc1ccccc1N1CCCCC1)c1cccs1`, the activity change vs negative control is 0% (active). To `Cc1ccc(NS(=O)(=O)c2cn(C)c(=O)n(C)c2=O)c(C)c1` belongs 14.1%; to `CCOC(=O)Cc1csc(NC(=S)NC(=O)c2ccccc2C)n1`, 26.3%. As for `O=C(COc1ccc2ccccc2c1)NNC(=O)C(=O)Nc1ccccc1`, the activity change vs negative control was 61.8%.
